Screening data as filed in PubChem BioAssay.
ATXN2 expr inh – reduces ATXN2 reporter expression in HEK-293 cells; HEK-293 ATXN2-luciferase reporter, luminescence, 24 h; Potency, µM (doses to about 57 µM), hits mostly inhibitors; AID 1745845; 360,000 compounds, 0.72% hits; further: nearly all actives have a fitted effect of over 55% in size
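ATXN2-luciferase reporter cells (luciferase flanked by upstream and downstream ATXN2 gene portions) were treated 24 h at 37 °C with compounds at up to 57 uM. SteadyGlo luminescence gave expression; GF-AFC fluorescence gave viability.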
TGFb SMAD3 inh – TGF-b pathway inhibition; HepG2 CAGA-GFP TGF-b/SMAD3 reporter, GFP fluorescence, 18 h; TGF-beta stimulated, 500 pg/mL final; Potency, µM (series often up to 46.1 µM), most hits filed as inhibitors; 410,000 compounds, 1.2% hits; AID 588855; further: nearly all actives have a fitted effect of over 65% in size
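Inhibition was scored as loss of TGF-beta-induced (500 pg/mL final, 18 hours, 37 degrees C) GFP in HEPG2 cells carrying a CAGA-GFP reporter, in DMEM with 1% FBS. Well GFP was summed per cell; Activity was normalised to unstimulated and stimulated DMSO wells, then concentration-response fitting.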
VP16 counter – counter-screen for ROR gamma inhibitors: Gal4-VP16 reporter; AID 2546; 310,000 compounds, 3.5% hits; Drosophila S2 Gal4-VP16 UAS-luciferase, luminescence, 20 h; Potency, µM (titrated, usually from 53.6 µM), usual class: inhibitors;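 further: Gal4-VP16 expression switched on by copper sulfate through the metallothionein promoter; nearly all actives have a fitted effect of over 50% in size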
ATXN viability – reduces viability in counter-screen for ATXN expression inhibitors; S2 cells (HEK-293 line with an ATXN2-luciferase reporter) viability, CellTiter-Fluor protease fluorescence, 24 h; Potency, µM (highest dose often 56.7 µM), most hits filed as cytotoxic; 400,000 compounds, 0.49% hits; further: nearly all actives have a fitted effect of over 40% in size
RORg inh – inhibitors of mouse ROR gamma transcriptional activity. P51450. AID 2551. Drosophila S2 Gal4-RORgamma UAS-luciferase reporter, 20 h. Potency, µM (series often up to 53.6 µM), actives largely listed as inhibitors. 310,000 compounds, 5.4% hits; further: nearly all actives have a fitted effect of over 60% in size
Target sequence (P51450 whole entry, looked up, the tested form may be a part): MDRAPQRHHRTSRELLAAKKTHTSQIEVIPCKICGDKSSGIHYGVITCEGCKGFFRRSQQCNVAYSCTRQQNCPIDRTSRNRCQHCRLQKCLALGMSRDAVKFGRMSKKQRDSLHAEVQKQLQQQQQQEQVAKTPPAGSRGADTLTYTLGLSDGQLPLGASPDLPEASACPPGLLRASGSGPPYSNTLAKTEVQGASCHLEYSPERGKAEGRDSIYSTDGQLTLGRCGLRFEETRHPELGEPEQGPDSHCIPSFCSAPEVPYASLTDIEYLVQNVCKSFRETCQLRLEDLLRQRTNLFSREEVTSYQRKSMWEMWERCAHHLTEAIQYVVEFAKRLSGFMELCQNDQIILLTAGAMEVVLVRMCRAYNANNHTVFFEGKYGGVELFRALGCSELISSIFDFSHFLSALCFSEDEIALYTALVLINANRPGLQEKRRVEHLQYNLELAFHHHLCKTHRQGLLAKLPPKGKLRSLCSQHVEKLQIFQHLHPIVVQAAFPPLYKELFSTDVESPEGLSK
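In this cell-based reporter format, copper sulfate (700 uM final) drives Gal4–ROR gamma fusion expression from a metallothionein promoter in Drosophila Schneider cells; compounds preincubated 1 hr, reporter read after 20 hr at ambient temperature.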
HepG2 tox – counter-screen for TGF-b inhibitors: cytotoxicity in HepG2 cells; HepG2 CAGA-GFP viability, ATP luminescence, 18 h; Potency, µM (top dose mostly 46.1 µM), actives largely listed as cytotoxic; 410,000 compounds, 0.76% hits
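HepG2 CAGA-GFP cells (1000/well, DMEM with 1% FBS) received compound, then TGF-beta at 500 pg/mL final, and were incubated 18 hours at 37 degrees C. Viability was read by CellTiter-Glo luminescence. Media-only wells were set as complete cell-killing and DMSO as no toxicity.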
Of the large screens only hits and unclear results are named; the others gave an inactive call; ! = repeats disagree. Only some compounds are listed: those with a hit (about 6.3% of all), similar ones and a draw of the others. The call rests on the fitted dose curve; in most records, active means well fitted curve in the direction sought with a large enough effect; inconclusive means small, poorly fitted or top-dose-only effect, or another doubt; inactive means no such curve, though single readings can be large; an effect the other way counts as inactive or inconclusive.

CC(C)(C)C1CCc2c(sc(NC(=O)CSc3ncn[nH]3)c2C#N)C1 (configuration not stated)	ATXN2 expr inh inconclusive, TGFb SMAD3 inh inconclusive, VP16 counter 11µM, RORg inh inconclusive
CCOC(=O)c1cnc2ccccc2c1Nc1ccc2c(c1)OCCO2	VP16 counter inconclusive, RORg inh 11µM
O=C(NN=Cc1cc(=O)[nH]c(=O)[nH]1)c1ccncc1	none (no result: VP16 counter, RORg inh)
Cc1nc2sccn2c(=O)c1S(=O)(=O)Nc1ccc(N2CCOCC2)c(Cl)c1	TGFb SMAD3 inh inconclusive, RORg inh inconclusive
CN(Cc1ccccc1)C(=O)c1ccc(Nc2nc(C(N)Cc3ccccc3)cs2)nc1 (configuration not stated)	ATXN2 expr inh 14µM, TGFb SMAD3 inh inconclusive, ATXN viability 16µM, HepG2 tox 16µM (no result: VP16 counter, RORg inh)
C/C(=N\NC(=S)NCc1ccccc1)c1ccccc1	TGFb SMAD3 inh inconclusive, VP16 counter 3.5µM, RORg inh 3.5µM
CSc1cccc(NC(=O)c2cc3c(COC(C)=O)cnc(C)c3oc2=O)c1	none (no result: ATXN2 expr inh, VP16 counter, ATXN viability, RORg inh)
O=C(c1ccc(COc2ccc(Cl)cc2)o1)N1N=C(C(F)F)CC1(O)C(F)F (configuration not stated)	TGFb SMAD3 inh 22µM, VP16 counter inconclusive, RORg inh inconclusive
c1ccc(CNc2nc(-c3ccccn3)nc3ccccc23)cc1	ATXN2 expr inh inconclusive, VP16 counter 3.5µM, RORg inh 2.5µM
Cc1ccc(-c2nnc(NC(=O)CCS(=O)(=O)c3ccc(F)cc3)o2)c(C)c1	none (no result: VP16 counter, RORg inh)
CC(=O)Nc1ccccc1NC(=O)CN(C)S(=O)(=O)c1ccc(C)cc1	none
CCN1CCN(c2ccc(S(=O)(=O)N3CCOCC3)cc2NC(=O)C2CCC(C(C)(C)C)CC2)CC1 (configuration not stated)	TGFb SMAD3 inh inconclusive, HepG2 tox 20µM (no result: ATXN2 expr inh, VP16 counter, RORg inh)
CC/C(C)=N/NC(=S)NCc1ccco1	VP16 counter inconclusive, RORg inh 10µM
CCCC(=O)N(Cc1cc(=O)[nH]c2ccccc12)c1cccc(C)c1	none
C/C(=N\NC(=S)NCc1ccccc1)c1ccco1	VP16 counter 7.1µM, RORg inh 1.8µM
Cc1nnc(SCC(=O)NNC(=O)c2ccc(F)cc2)n1Cc1ccccc1	none (no result: VP16 counter, RORg inh)
CNC(=S)Nc1cc(C(F)(F)F)ccc1Cl	none
CCCc1c(C(=O)N/N=C(\C)c2ccccn2)nnn1-c1nonc1N	HepG2 tox 10µM (no result: ATXN2 expr inh, VP16 counter, RORg inh)
Cc1oc(-c2ccccc2NC(=O)c2cccnc2)nc1CNC(=O)C1CCCCCN1C (configuration not stated)	none (no result: ATXN2 expr inh, TGFb SMAD3 inh, VP16 counter, RORg inh, HepG2 tox)
Cc1cnc(/C=C/c2ccc(N(C)C)cc2)cn1	none (no result: ATXN2 expr inh, VP16 counter, ATXN viability, RORg inh)
CCn1c(CCc2ccccc2)n[nH]c1=S	VP16 counter inconclusive, RORg inh 8.9µM
C/C(=N\NC(=O)CC#N)c1cc2ccccc2oc1=O	VP16 counter 6.31µM, RORg inh 6.31µM
CCNC(=S)/N=C(\N)Nc1nc(C)c2cc(C)ccc2n1	TGFb SMAD3 inh inconclusive
CCOc1cccc(C(=O)Nc2ccc(NC(=O)c3cc4ccccc4o3)c(OC)c2)c1	VP16 counter inconclusive, RORg inh inconclusive
O=C(Cc1cccs1)N1CCN(c2nc(-c3ccc(Cl)cc3)cs2)CC1	VP16 counter inconclusive, RORg inh 12.6µM
c1coc(CNc2ncnc3c2nc2n3CCCC2)c1	none (no result: ATXN2 expr inh, VP16 counter, ATXN viability, RORg inh)
N#Cc1ccc(C(=O)N2CCCCC2c2cc(C(=O)NCc3ccccc3)no2)cc1 (configuration not stated)	none (no result: VP16 counter, RORg inh)
COc1cc(/C=C(\C#N)C(=O)N2CCOCC2)ccc1OCc1ccccc1	none
COc1ccc(-c2nn(-c3ccccc3)cc2/C=N/Nc2ccccn2)cc1	VP16 counter 3.98µM, RORg inh 1.58µM (no result: ATXN2 expr inh, TGFb SMAD3 inh, ATXN viability, HepG2 tox)
N#C/C(=C/c1ccco1)c1nc2ccccc2s1	VP16 counter 5.6µM, ATXN viability inconclusive, RORg inh 5µM
CN(Cc1ccccc1)C(=O)c1ccc(Nc2nc(C(N)Cc3ccc(C(F)(F)F)cc3)cs2)nc1 (configuration not stated)	ATXN2 expr inh inconclusive, TGFb SMAD3 inh inconclusive, ATXN viability 32µM, HepG2 tox 10µM (no result: VP16 counter, RORg inh)
O=C(NCC(c1cccnc1)N1CCN(c2ccccc2F)CC1)C(=O)Nc1ccc(F)cc1F (configuration not stated)	TGFb SMAD3 inh inconclusive (no result: ATXN2 expr inh, VP16 counter, ATXN viability, RORg inh)
CCNC(=S)NNC(=O)c1ccncc1	RORg inh inconclusive (no result: ATXN2 expr inh)
CN1CCN(c2ccc(NC(=O)COc3cccc4ccccc34)cc2)CC1	RORg inh inconclusive
COc1ccc(NC(=S)NCCc2ccc(Cl)cc2)c(OC)c1	VP16 counter 11.2µM, RORg inh 4.47µM
CC12CCC=CC1C(c1cccc([N+](=O)[O-])c1)N(Cc1ccccc1)C2=O (configuration not stated)	TGFb SMAD3 inh inconclusive, RORg inh inconclusive (no result: ATXN2 expr inh, ATXN viability)
CC(=O)c1cccc(NS(=O)(=O)c2ccc(N/C=C\C(=O)c3ccc(C)cc3)cc2)c1	VP16 counter inconclusive
COC(=O)c1c(N)sc2c1CCN(c1ncc(C(F)(F)F)cc1Cl)C2	VP16 counter inconclusive, RORg inh 1.58µM
C=CCNC(=S)NNC(=O)c1ccncc1	RORg inh 10µM (no result: ATXN2 expr inh)
O=C(CSc1nnc(-c2cc3ccccc3cc2O)n1Cc1ccco1)c1ccc(F)cc1	TGFb SMAD3 inh inconclusive, VP16 counter 14µM, ATXN viability inconclusive
CSC(=S)N/N=C/c1ccc(N(C)C)cc1	VP16 counter 2µM, RORg inh 0.25µM
CCc1ccc(OCC(=O)N(Cc2ccc(C)o2)C2CCS(=O)(=O)C2)cc1 (configuration not stated)	none (no result: ATXN2 expr inh, TGFb SMAD3 inh, VP16 counter, ATXN viability, RORg inh)
CCCCN(CCCNC(=S)NCCCc1cnc[nH]1)c1ccc(Br)cn1	ATXN2 expr inh inconclusive, TGFb SMAD3 inh inconclusive, ATXN viability 18µM (no result: VP16 counter, RORg inh)
COc1ccc(O)c(/C=N/NC(=O)c2ccc(CSc3nc(C)cc(C)n3)cc2)c1	ATXN2 expr inh 4.5µM, TGFb SMAD3 inh inconclusive, VP16 counter 2.5µM, RORg inh 1.3µM
COC(=O)c1cccc(CN2C(=O)SC(Nc3ccccc3C)C2=O)c1 (configuration not stated)	none (no result: VP16 counter, RORg inh)
Cc1ccc(-c2csc(N3CCN(CCCn4c(C(F)(F)F)nc5ccccc54)CC3)n2)cc1	TGFb SMAD3 inh inconclusive, ATXN viability inconclusive, RORg inh inconclusive
Cc1cc(C)nc(-n2nc(C)cc2NC(=O)CN2CCCC(C)C2)n1 (configuration not stated)	TGFb SMAD3 inh inconclusive, VP16 counter 5.62µM, RORg inh 0.708µM
COc1ccccc1-c1cc(C(=O)N2CCN(S(=O)(=O)c3ccc(C)cc3)CC2)[nH]n1	ATXN2 expr inh inconclusive, ATXN viability inconclusive
COC(=O)c1cc(=O)n(-c2ccccc2)c(=Nc2ccccc2)s1	ATXN2 expr inh inconclusive, TGFb SMAD3 inh 18µM, VP16 counter inconclusive, ATXN viability inconclusive, RORg inh inconclusive
CC1CCCCC1NC(=O)NC(=O)CCl (configuration not stated)	VP16 counter 6.3µM, RORg inh 5µM
